Calls of active or inactive are those of the source. Rule for the calls: active = hit-call score of the fitted dose curve at least 0.9, where 1 is the maximum; inactive = score below 0.9.

Sequence of Cellular tumor antigen p53 (Homo sapiens) (P04637 whole entry, looked up): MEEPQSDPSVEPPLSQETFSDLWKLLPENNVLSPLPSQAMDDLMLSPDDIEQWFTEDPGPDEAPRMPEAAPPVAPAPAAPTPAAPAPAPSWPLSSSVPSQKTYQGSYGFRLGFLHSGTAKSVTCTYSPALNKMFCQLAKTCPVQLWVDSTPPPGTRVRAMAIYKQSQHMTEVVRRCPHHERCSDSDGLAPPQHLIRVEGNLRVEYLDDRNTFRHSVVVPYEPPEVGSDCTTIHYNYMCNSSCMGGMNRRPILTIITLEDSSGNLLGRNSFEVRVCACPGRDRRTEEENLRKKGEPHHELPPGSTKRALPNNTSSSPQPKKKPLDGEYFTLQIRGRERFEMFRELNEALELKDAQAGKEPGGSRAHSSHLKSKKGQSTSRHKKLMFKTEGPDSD

System in one assay: not listed separately
Description: ATG_Oct_MLP_CIS: Attagene CIS-FACTORIAL HepG2 Assay for human Octamer-Binding Transcription Factor (Oct) (AID 2282993). To be noted: HepG2 Attagene cis-factorial Oct reporter, mRNA; actives raise or lower the signal. An outline of the steps:
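HepG2 cells transiently transfected with cis-element-driven reporter transcription units (endogenous TF activity); 24 h compound exposure. Reporter mRNA quantified by RT-PCR, 6-FAM labelling, HpaI digestion and capillary electrophoresis; bidirectional fit versus DMSO baseline.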
For `CCc1ccc(C)nc1`, the result was inactive.

Consider `Nc1c(Br)cc([N+](=O)[O-])cc1Br`, for which the outcome was inactive.

For `CC(=O)c1ccccc1N`, the result was inactive.

On to `OCC1CCCO1` (stereo not drawn), for which the outcome was inactive.

As for `CCCCCCCC/C=C\CCCCCCCC(=O)OCC(O)CO` (stereo not drawn), the compound was classed as inactive.

With `Cc1ccc([N+](=O)[O-])c(C)c1`, the outcome was inactive.

In the case of `Brc1nc2ccccc2s1`, the result was inactive.

Consider `O=C1c2ccccc2C(=O)c2c(Cl)cccc21`, for which the compound was called inactive.

On to `OCCCCC(F)(F)C(F)(F)C(F)(F)C(F)(F)F`, for which the compound was classed as inactive.

In the case of `C[Si](C)O[Si](C)C`, the compound was classed as inactive.

Consider `CCC/C=C/CO`, for which the compound was called inactive.

In the case of `CC(=O)C=O`, the compound was called inactive.

For `CCCCOC(=O)[C@H](C)O`, the outcome was inactive.

The next assay concerns the target Cellular tumor antigen p53 (Homo sapiens) (UniProt P04637). Description: ATG_p53_CIS: Attagene CIS-FACTORIAL HepG2 Assay for human p53 Transcription Factor (AID 2282994). The settings on record: HepG2 p53 cis-element reporter, Attagene mRNA; actives raise or lower the signal. An outline of the steps: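 Endogenous p53 activity read in transiently transfected HepG2 from a cis-element-driven reporter transcript after 24 h exposure. RNA reverse-transcribed, PCR-amplified, fluorescently labelled and sized by capillary electrophoresis; gain or loss fitted against DMSO baseline.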
In the case of `CCOC(=O)C1CC(=O)C(=C(O)C2CC2)C(=O)C1` (stereo not drawn), the compound was called inactive.

Turning to `CCCCCC/C=C/CCCCCCCC(=O)O`, the compound was called inactive.

In the case of `Oc1ccc(C2(c3ccc(O)c(C4CCCCC4)c3)CCCCC2)cc1C1CCCCC1`, the call was inactive.

Turning to `N#CCCOCCC#N`, the compound was called inactive.

For `CCc1cc(Cc2cc(CC)c(N)c(CC)c2)cc(CC)c1N`, the AC50 was 27.2 µM (active).

Consider `O=C1OC(=O)c2ccc3c4c(ccc1c24)C(=O)OC3=O`, for which the compound was called inactive.

With `OCCC(O)CO` (stereo not drawn), the result was inactive.

As to `Cc1ccc(O)cn1`, the outcome was inactive.

`CCOC(OCC)OCC`: the result was inactive.

As to `Brc1ccccn1`, the call was inactive.

As to `O=S(=O)(O)CCC(F)(F)C(F)(F)C(F)(F)C(F)(F)F`, the compound was called inactive.

With `C[C@]12CC[C@H]3C(=CCc4cc(O)ccc43)[C@@H]1CCC2=O`, the compound was called inactive.

As to `CCCCC(CC)COC(=O)c1ccc(N(C)C)cc1` (stereo not drawn), the compound was classed as inactive.

As to `O=S(=O)(O)c1ccc(Cl)cc1`, the call was inactive.

On to `CN(N=O)C(=O)N[C@@H]1[C@@H](O)[C@H](O)[C@@H](CO)O[C@@H]1O`, for which the call was inactive.

The AC50 is the concentration at which the activity in the assay is half-maximal.

The values above are taken from PubChem BioAssay (EPA / NIEHS).
